Source: PubChem BioAssay (Broad Institute)
aSyn 5UTR act: Activators working through SNCA 5'UTR binding (MLPCN); AID 1814; alpha-synuclein 5'UTR reporter, activators screen; actives 7.1% (n = 300,000); activity score, % (tested at 7.5 µM), hits read low; in the data active = activity score below about -60%
Numbers without * were called inactive. A selection follows.

SMILES | aSyn 5UTR act
COc1nc(Nc2nc3ccccc3c(=O)[nH]2)nc2ccc(C)cc12 | 89.9
CC1CCN(c2nc3ccc(C(=O)NCCCN4CCCCC4)cc3s2)CC1 | -281.6*
O=C(NCc1ccccn1)Nc1ccc(Br)cc1Cl | -72.3*
Cc1ccc(NC(=O)c2ccc(OC(=O)COc3ccc(Cl)c(C)c3)cc2)cc1 | -115.3*
CCCCSc1nc(C)cc(SCC(=O)N/N=C/c2cccc(OC)c2O)n1 | 81.1
O=C(COc1ccc(F)cc1)Nc1nc2c(s1)CCCC2 | -91.9*
O=C(Nc1ccc(CN2CCOCC2)cc1)c1ccc2ccccc2c1 | -181.7*
c1ccc(CCNc2nc(-c3ccccn3)cs2)cc1 | -157.7*
COc1cc2c(cc1NC(=O)COC(=O)[C@@H](NS(=O)(=O)c1cccc(Cl)c1)C(C)C)oc1ccccc12 | -103.0*
CCOc1cc(/C=N\NC(N)=O)cc(Br)c1OC(C)C | 61.8
COc1ccc(C2=C/C(=C\c3ccccc3OC(C)=O)C(=O)O2)cc1 | -79.0*
O=C(/C(=C\c1ccccc1)c1nc2ccccc2[nH]1)c1ccc(Cl)cc1 | -227.9*
O=C(Nc1ccc(Nc2ccccc2)cc1)Nc1ccccc1Cl | -226.9*
CCC(=O)NNc1nc2c(C)cc(C)cc2s1 | -63.2*
Nc1ccccc1NC(=O)c1ccccc1 | -154.1*
CSCCC(=O)Nc1ccc(C(C)=O)cc1 | -143.4*
C/C(=N\NC(=O)c1ccco1)c1ccc(-c2ccccc2)cc1 | -125.9*
COc1ccc(NC(=O)COc2ccc(C)cc2)c([N+](=O)[O-])c1 | -142.7*
CCOc1ccc(N/C(C)=C/C(=O)c2ccc(C)o2)cc1 | -78.6*
Cc1csc(NC(=O)Cc2c[nH]c3ccccc23)n1 | -94.6*
S=C(c1ccc(-c2ccc(Cl)cc2)o1)N1CCCCC1 | -149.9*
C=CCSc1nnc2nc3[nH]c4c(C)cccc4c3nn12 | -74.6*
COc1cccc(NC(=O)Nc2cc(C)on2)c1 | -92.6*
Cc1ccc(NC(=O)c2ccc3ncsc3c2)cc1S(=O)(=O)N(C)C | -148.4*
Cc1csc(NC(=O)c2ccccc2O)n1 | -84.4*
SMILES | aSyn 5UTR act
CS(=O)(=O)N(CC(=O)NCc1ccncc1)c1ccc(Cl)c(Cl)c1 | -89.4*
OCc1cn(-c2ccccc2)nc1-c1ccc2c(c1)OCCO2 | -132.6*
COc1ccc(-c2nnc(SCCc3ccccc3)n2N)cc1 | -82.5*
COc1cccc2oc3cc(C#Cc4ccccn4)ccc3c(=O)c12 | -194.5*
Cc1ccc(NC(=S)N/N=C/c2ccc([N+](=O)[O-])s2)cc1 | -73.9*
COc1ccc2[nH]cc(C(=O)CN3CCC(C)CC3)c2c1 | -176.9*
Cc1ccc(-n2nnnc2Sc2nc([N+](=O)[O-])nn2C)cc1 | -70.6*
Cc1cc(C)nc(SCc2ccc(C(=O)N/N=C/c3cccc(O)c3O)cc2)n1 | 70.1
COc1ccc2nc(Nc3ccccc3)sc2c1 | -119.2*
COCCn1c(C)cc(C(=O)COC(=O)c2ccccc2Br)c1C | 54.7
Nc1nc(-c2ccc(Br)cc2)cs1 | -98.8*
COc1ccc(OC)c(S(=O)(=O)ON2C(=O)c3ccccc3C2=O)c1 | -90.3*
O=S(=O)(c1ccc(NC(=S)NCc2cccnc2)cc1)N1CCCCC1 | 86.4
COc1ccc(N=C(N)SCc2ccccn2)cc1 | -79.3*
CCCOc1ccc(/C=N/Nc2ccc(C(=O)O)cc2)c(OCCC)c1 | -109.0*
COc1ccc(S(=O)(=O)NCC2CCCN(Cc3ccc(OC)cc3F)C2)cc1 (stereo unspecified) | -90.0*
O=C(COc1ccc2ccc(=O)oc2c1)Nc1nccs1 | -84.7*
CC(C)(C)C(=O)/C(=C/c1ccc(Cl)cc1)n1cncn1 | -173.2*
Nc1ccc2oc(-c3ccccc3Cl)cc(=O)c2c1O | -63.5*
Cc1nc(C(F)(F)F)ccc1C(=O)NCC(O)c1ccccc1 (stereo unspecified) | -66.6*
O=C(CN1C(=O)c2ccccc2S1(=O)=O)c1ccc2c(c1)OCCCO2 | 114.4
Cc1ccc(OC(=O)c2cccc([N+](=O)[O-])c2)c(-n2nc3ccccc3n2)c1 | -278.1*
C/C(=N/N=C/c1ccccc1O)c1ccccc1O | -240.0*
Cc1ccc(-c2ccc(NC(=O)C3C4C=CC(C4)C3C(=O)O)cc2)o1 (stereo unspecified) | -180.6*
CC(C)(C)c1ccc(C(=O)NCC(=O)N2CCCC2)cc1 | -74.5*
CC1CCN(c2nc(/C=C/c3ccccc3)nc3ccccc23)CC1 | -87.4*
Cc1ccc(Nc2ncc3c(n2)CC(C)(C)CC3=O)cc1 | -87.8*
CC(=Nc1ccccc1)c1sc2ccccc2c1O | -383.5*
O=C1CCCC(O)=C1C=Nc1ccc2c(c1)oc1ccccc12 | -168.5*
